# Measurements taken from PubChem BioAssay (NCATS).
# Inconclusive results are not listed. A call without a number means that no potency is given here. Unmarked numbers belong to inactive results. Calls of active or inactive are those of the source. Calls follow the shape of the full dose curve; tested in HEK293 reporter line.
# Assay: qHTS for Inhibitors of the Functional Ribonucleoprotein Complex (vRNP) of Lymphocytic Choriomeningitis Arenaviruses (LCMV): Viability assay - alamar blue signal for LCMV Primary Screen (AID 1347085); also: nearly all actives have a fitted effect of over 80% in size
# Conditions: alamar blue viability counter-screen, LCMV vRNP screen cells; series mostly up to 57.5 µM
# Potency is read from the fitted curve at half-maximal effect.
SMILES,Potency,"activity change, negative = lower viability"
COc1ccc(-c2coc3cc(O[C@@H]4O[C@H](CO)[C@@H](O)[C@H](O)[C@H]4O)c(OC)cc3c2=O)cc1,inactive,
N[C@H](CSSC[C@@H](N)C(=O)O)C(=O)O,inactive,
CC1(C)Oc2cc3oc(=O)ccc3cc2C[C@@H]1O,inactive,
C=C[C@@H]1CN2CC[C@@H]1C[C@H]2[C@H](O)c1ccnc2ccc(OC)cc12,inactive,
COC1[C@@H](O[C@@H]2O[C@H](C)[C@@H](O[C@H]3C[C@@](C)(O)[C@H](OC(=O)CC(C)C)[C@H](C)O3)[C@H](N(C)C)[C@H]2O)[C@@H](CC=O)C[C@@H](C)[C@@H](O)/C=C/C=C/C[C@@H](C)OC(=O)C[C@H]1OC(C)=O (stereo not given in full),inactive,
CCCCCCCCCCCC,inactive,
CC1=C(/C=C/C(C)=C/C=C/C(C)=C/C=C/C=C(C)/C=C/C=C(\C)C=O)C(C)(C)CCC1,inactive,
CCCCCCCCCCCCCCCCCCCCCCCCCCCCCC,inactive,
CC(=O)OCC(=O)[C@@]1(O)CC[C@H]2[C@@H]3CCC4=CC(=O)C=C[C@]4(C)[C@@H]3[C@@H](O)C[C@@]21C,inactive,
COc1cc(CCc2cc(NC(=O)c3ccc(N4C[C@@H](C)N[C@@H](C)C4)cc3)n[nH]2)cc(OC)c1,43.2 µM (active),
CC(C)=CCc1c(O)cc(O)c2c1OC(c1ccc(O)cc1)CC2=O (stereo not given),inactive,
C[N+](C)(C)CCOP(=O)([O-])OC[C@H](O)CO,inactive,
CC(C)(O)CC[C@H](OC(=O)c1ccccc1)[C@](C)(O)[C@H]1CC[C@@]2(O)C3=CC(=O)[C@@H]4C[C@@H](O)[C@H](O)C[C@]4(C)C3CC[C@]12C (stereo not given in full),inactive,
Cc1c(O)ccoc1=O,inactive,
O=C(O)C1=CO[C@@H](O[C@@H]2O[C@H](CO)[C@H](O)[C@H](O)[C@H]2O)[C@@H]2C(CO)=CC[C@H]12,inactive,
CC(C)C1C(=O)O[C@@H]2CCN3CC=C(COC(=O)[C@](C)(O)[C@]1(C)O)[C@H]23 (stereo not given in full),inactive,
c1coc(Cn2cccc2)c1,inactive,
COc1ccc2cc1Oc1ccc(cc1)CC1c3cc(c(OC)cc3CCN1C)Oc1c(OC)c(OC)c(OC)c3c1C(C2)N(C)CC3 (stereo not given),inactive,
CCCCCCCCC(=O)OCC,inactive,
C[C@@H]1C[C@@H]2OC(=O)[C@]3(C)[C@H]2[C@@H](OC3(C)O)[C@]2(C)C(=O)C=C[C@H]12 (stereo not given in full),inactive,

SMILES,Potency,"activity change, negative = lower viability"
O=c1ccc2ccc(O[C@@H]3O[C@H](CO[C@@H]4OC[C@](O)(CO)[C@H]4O)[C@@H](O)[C@H](O)[C@H]3O)cc2o1,inactive,
CC(C)C1=CC2=CC[C@@H]3[C@](C)(CCC[C@@]3(C)C(=O)O)[C@H]2CC1,inactive,
O=c1ccn([C@H]2C[C@H](O)[C@@H](CO)O2)c(=O)[nH]1,inactive,
CCNc1nc(N)nc(Cl)n1,inactive,
CC(C)c1noc(N2CCC(COc3ccc(-c4ccc(S(C)(=O)=O)cc4)nc3)CC2)n1,inactive,
CCCCCCOC(=O)CCC,inactive,
CCC(=O)OCC(=O)[C@@]1(OC(=O)CC)[C@@H](C)C[C@@H]2[C@H]3CCC4=CC(=O)C=C[C@]4(C)[C@@]3(F)[C@@H](O)C[C@@]21C,inactive,
Cc1csc(NC(=O)c2sc3nc4c(c(C(F)(F)F)c3c2N)CCC4)n1,inactive,
CCCCCC(=O)OCC,inactive,
Cn1c(N2CCCCS2(=O)=O)nc(C(=O)NCc2ccc(F)cc2)c(O)c1=O,inactive,
O=c1c(O)c(-c2ccccc2O)oc2cc(O)cc(O)c12,inactive,
C[C@@H](O)CCC[C@H](O)/C=C/[C@H]1[C@H](O)CC(=O)[C@@H]1C/C=C\CCCC(=O)O,,-144% [at 5.82 µM]
CCCCCC/C=C/C=O,inactive,
c1cnc2c(-c3nccc4c3[nH]c3ccccc34)cccc2c1,inactive,
Cc1cc(CS(=O)(=O)c2ccccc2)cc(OCc2ccc(CN3CCC[C@H]3CO)cc2)c1,inactive,
CC1=CC2OC3CC4OC(=O)C=CC=CC(=O)OCCC(C)C(O)C(=O)OCC2(CC1O)C4(C)C31CO1 (stereo not given),inactive,
C[C@@H]1CCCCCCCCCCC1=O,inactive,
COc1ccc2[nH]cc(CCO)c2c1,inactive,
COc1ccc2c3c([nH]c2c1)C(C)NCC3 (stereo not given),inactive,
CCc1nccc2c1[nH]c1ccccc12,inactive,
